Test results: PubChem BioAssay AID841 (Emory University Molecular Libraries Screening Center, 2007)
Hit rate of the full screen: of about 140,000 compounds, about 2,100 (1.5%) were called active. Rule as the data show it: active = protection mostly above about 24% (no sharp cut-off); inactive = mostly below about 26%. For the sample, actives were picked, then their nearest neighbours and some compounds at random.

test: blockers of measles virus-induced cell death – single point, MLSMR library, absorbance, measles RdRp inhibitor project, primary screen (AID 841); details: Measles virus-infected cells, CPE protection, at 4 µM, stronger effect = higher value

Row | SMILES | protection (pct of control)
1 | S=c1[nH]nc(-c2ccccc2)n1/N=C/c1c[nH]c2ccccc12 | 2.43% (inactive)
2 | CCCc1cc(=O)[nH]c(SCc2cc(=O)oc3c(C)c(C)ccc23)n1 | 29.1% (inactive)
3 | CCOC(=O)c1c(NC(=S)NC(=O)c2ccco2)sc2c1CCCC2 | 37% (inactive)
4 | COC(=O)C(C)Oc1ccc2c(-c3cccc([N+](=O)[O-])c3)cc(=O)oc2c1 (stereo unspecified) | 4.97% (inactive)
5 | Cc1ccnc(NC(=O)Cn2ccc([N+](=O)[O-])n2)c1 | 6.33% (inactive)
6 | COc1ccccc1-c1nnc(NC(=O)c2ccc3ncsc3c2)o1 | 19.4% (inactive)
7 | COc1ccc(/C=C/C(=O)OCC(=O)Nc2cccc(Oc3ccccc3)c2)c(OC)c1 | 22.7% (inactive)
8 | O=C(C1CCCO1)N1CCN(C(=S)Nc2cccc(Cl)c2)CC1 (stereo unspecified) | 19.2% (inactive)
9 | Cc1cccc(OCCNC(=S)NC(=O)c2cccnc2)c1 | 16.7% (inactive)
10 | CN(C)c1ccc(/C=N/NC(=O)c2ccc(Cn3cc(Br)cn3)o2)cc1 | 28.3% (active)
11 | COc1ccc(C(=O)Nc2sc(C)c(C)c2CN2CCOCC2)cc1 | 13.1% (inactive)
12 | COc1ccc(OC)c(-n2nnnc2SCC(=O)Nc2cc(C)ccc2OC)c1 | 17.2% (inactive)
13 | COc1ccc2c(c1)cc1n2CCN=C1NN | 25.1% (active)
14 | O=C(/C=C/c1cccc([N+](=O)[O-])c1)NCCSCc1ccco1 | 4% (inactive)
15 | CCOC(=O)C1CCN(C(=O)/C=C/c2cc(OC)c(OC)c(OC)c2)CC1 | 18% (inactive)
16 | C=CCc1ccccc1OCC(=O)N/N=C/c1ccccc1OCC | 1.64% (inactive)
17 | O=C(/C=C/c1cnc2ccccc2n1)NC1CCCCCC1 | 9.7% (inactive)
18 | COc1cc(OC)cc(C(=O)Nc2ncc3c(n2)CC(C)(C)CC3=O)c1 | 9.7% (inactive)
19 | CCCc1cc(=O)[nH]c(SCC(=O)OCc2ccccc2)n1 | 13.7% (inactive)
20 | CCNc1ccc(C(=O)OCC(=O)N2c3ccccc3NC(=O)C2(C)C)cc1[N+](=O)[O-] | 5.03% (inactive)
21 | C/C(Cc1ccccc1)=N\NC(=O)CNC(=O)c1cccc(Br)c1 | 4.73% (inactive)
22 | CCCCn1c(=O)c(CCC(=O)OCC(=O)Nc2ccc(C)c(Cl)c2)nc2ccccc21 | 23.4% (inactive)
23 | COc1ccc(C(=O)N(Cc2ccc(N(C)C)cc2)C2CCS(=O)(=O)C2)cc1 (stereo unspecified) | 1.51% (inactive)
24 | CC(NC(=O)CSc1nc2c(cc1C#N)CN(C)CC2)c1ccccc1 (stereo unspecified) | 48.7% (active)

Row | SMILES | protection (pct of control)
25 | CS(=O)(=O)c1ccc2nc(NC(=O)C3CCCCC3)sc2c1 | 38.1% (active)
26 | Cc1ccc(S(=O)(=O)NCC(=O)N(CC(=O)NC(C)(C)C)Cc2cccs2)cc1 | 32.1% (active)
27 | Cc1ccc(C(=O)NCC2CCCO2)o1 (stereo unspecified) | 45.6% (active)
28 | Cn1cnc(C(F)(F)F)c1-c1ccc([N+](=O)[O-])cc1 | 14.3% (inactive)
29 | CCN(CC)S(=O)(=O)c1cc([N+](=O)[O-])ccc1N=Nc1c(O)n(C)c2ccccc12 | 4.65% (inactive)
30 | COc1ccc(CNC(=O)CN(Cc2ccc(Cl)cc2)S(C)(=O)=O)cc1 | 24.2% (inactive)
31 | Cc1ccc(N=C2NC(=O)c3cccc([N+](=O)[O-])c32)cc1 | 8.24% (inactive)
32 | CCOC(=O)c1c(C)nc(-c2ccccc2)nc1NC(=O)C(C)C | 92.6% (active)
33 | CC(C)(C)C(=O)c1cnc(Nc2ccccc2)s1 | 2.07% (inactive)
34 | CC(C)(C)C1CCC(=NNC(=O)c2ccc(Br)o2)CC1 (stereo unspecified) | 3.96% (inactive)
35 | Cc1ccc(S(=O)(=O)N2CCOCC2)cc1C(=O)NC(=S)N(Cc1ccccc1)C(C)C | 21.7% (inactive)
36 | O=C(Nc1ccccc1Cl)c1ccccc1S(=O)(=O)c1ccccc1[N+](=O)[O-] | 2.96% (inactive)
37 | COc1ccc(C)cc1NC(=O)CCC(=O)Nc1nnc(C(F)(F)F)s1 | 11.8% (inactive)
38 | C=C(C)c1cccc(C(C)(C)NC(=O)NC2CCCC2)c1 | 2.05% (inactive)
39 | COC(=O)Cc1ccc(N(Cc2ccccc2F)S(=O)(=O)c2ccc(Br)cc2)cc1 | 18.5% (inactive)
40 | CCc1cccc(NC(=O)CCC(=O)O)c1 | 4.18% (inactive)
41 | COC(=O)c1ccc(NC(=O)CSc2nnc(Cc3cccn3C)n2-c2ccc(F)cc2)cc1 | 43.4% (active)
42 | Cc1ccc(Cn2ccc(NC(=O)c3cc(C(C)C)on3)n2)cc1 | 10.8% (inactive)
43 | CCCOC(=O)c1ccc(N2C(=O)c3ccccc3C2=O)cc1 | 1.17% (inactive)
44 | CCOC(=O)c1c(C)[nH]c(=S)c(C#N)c1-c1ccccc1 | 1.99% (inactive)
45 | Cc1ccccc1CSc1nnc(Cn2c(=O)sc3ccccc32)n1C | 42.8% (active)
46 | COc1cc(Cl)c(C)cc1NC(=O)CSc1nnc(-c2cccnc2)n1Cc1ccco1 | 6.16% (inactive)
47 | CC(C)C(C)(C#N)NC(=O)CSc1nc2scc(-c3ccccc3)c2c(=O)[nH]1 (stereo unspecified) | 8.49% (inactive)
48 | COc1ccc(NC(=O)c2sc(N3CCOCC3)nc2-c2ccccc2)c(OC)c1 | 7.3% (inactive)

Row | SMILES | protection (pct of control)
49 | Cc1n[nH]c(=S)n1/N=C/c1ccc(Br)o1 | 7.57% (inactive)
50 | CCOC(=O)c1c(-c2cccc(C)c2)csc1NC(=O)c1c(-c2ccccc2)noc1C | 54.7% (active)
51 | CCc1ccc(-c2cc(C(=O)NN3CCN(C)CC3)c3ccccc3n2)cc1 | 5.27% (inactive)
52 | CC(C)CNC(=O)COC(=O)/C=C/c1ccco1 | 16.1% (inactive)
53 | CCC(=O)Nc1c(S(=O)(=O)c2ccccc2)c2nc3ccccc3nc2n1Cc1ccccc1 | 8.35% (inactive)
54 | COc1ccc(S(=O)(=O)N2CCCC2)c(C)c1C | 7.99% (inactive)
55 | O=C(COc1ccccc1)NCc1ccc2c(c1)OCO2 | 17.1% (inactive)
56 | CNC(=S)N/N=C/c1ccc(OCc2ccccc2)c(Br)c1 | 4.55% (inactive)
57 | N#CC1(NC(=O)COc2ccc3oc4ccccc4c3c2)CCCCC1 | 21.4% (inactive)
58 | CCc1cccc(CC)c1NC(=O)COc1ccccc1C(=O)c1cc(C#N)c(=O)n(C2CCCCC2)c1 | 11.3% (inactive)
59 | COc1ccc(OC)c(C2C3=C(N=c4s/c(=C\c5cccc(O)c5)c(=O)n42)c2ccccc2CC3)c1 (stereo unspecified) | 10.7% (inactive)
60 | CSCc1cc(N2CCOCC2)nc(SCc2ccc(Cl)cc2Cl)n1 | 71.8% (active)
61 | COC(=O)c1c(NC(=O)CN2CCN(S(=O)(=O)c3ccccc3[N+](=O)[O-])CC2)sc2c1CCC(C)C2 (stereo unspecified) | 1.76% (inactive)
62 | O=C(CSc1nc2c(cnn2-c2ccc(F)cc2)c(=O)[nH]1)N1CCCCCC1 | 6.65% (inactive)
63 | O=C(CNC(=O)C(c1ccccc1)c1ccccc1)N/N=C\c1ccc2c(c1)OCO2 | 17.5% (inactive)
64 | CCOCCCNC(=O)C(NC(=O)c1ccc(=O)[nH]c1)c1ccc(C)cc1 (stereo unspecified) | 6.13% (inactive)
65 | Cc1ccc(SCCC(=O)OCC(=O)Nc2ncc(Cl)cc2Cl)cc1 | 25.6% (inactive)
66 | CCOCC(=O)Nc1sc2c(c1C(=O)OCC)CCCC2 | 7.18% (inactive)
67 | COc1ccc(S(=O)(=O)Nc2ccc(F)cc2)c(C)c1C | 62% (active)
68 | CCOC(=O)N1CCN(CC(=O)c2c(C)[nH]c3ccccc23)CC1 | 5.34% (inactive)
69 | CC(=O)Cc1nsc(NC(=O)c2csc3c2CCCC3)n1 | 2.51% (inactive)
70 | CC(C)c1nccn1S(=O)(=O)c1cc([N+](=O)[O-])ccc1Cl | 14.2% (inactive)
71 | O=C(CSc1nnc(-c2ccncc2)o1)NCc1ccc(Cl)cc1 | 5.59% (inactive)
72 | CC(=O)Nc1cccc(NC(=O)c2c(-c3ccccc3)noc2C)c1 | 14.1% (inactive)

Row | SMILES | protection (pct of control)
73 | Cc1nc(-c2ccccc2)cn2c1nc1ccccc12 | 23.6% (inactive)
74 | COc1ccc(Cl)cc1NC(=O)[C@@H]1CCCN1C(=O)c1cccs1 | 6.26% (inactive)
75 | COc1cc(/C=N/O)ccc1OCc1ccc([N+](=O)[O-])cc1 | 30% (inactive)
76 | Cc1cccc(Nc2nc3c(S(=O)(=O)c4ccccc4)nnn3c3ccccc23)c1C | 4.8% (inactive)
77 | COc1cc(/C=C2/C(=O)ON=C2C)ccc1OCc1ccccc1F | 6.29% (inactive)
78 | O=C(Nc1ccc2c(c1)OCCO2)C1CCCN(c2ncccn2)C1 (stereo unspecified) | 7.15% (inactive)
79 | CCOC(=O)c1c(-c2ccc(C)cc2C)csc1NC(=O)CSc1nnnn1C | 37% (active)
80 | Cn1cccc1C(=O)Nc1nccs1 | 0.78% (inactive)
81 | CN(C)/C(=N\OC(=O)c1ccccc1)c1nonc1N | 10.6% (inactive)
82 | O=C(/C=C/Nc1ccccc1)c1cnc(-c2ccccc2)s1 | 62.4% (active)
83 | O=C(CSc1ccc(-c2ccc(F)cc2)nn1)Nc1ccc2c(c1)OCCO2 | 9.34% (inactive)
84 | Cc1ccc(Cl)cc1-c1ccc(/C=N/n2cnnc2)o1 | 70.5% (active)
85 | CCOC(=O)N1CCN(C(=O)Cc2ccc(-n3c(=S)[nH]c4ccccc4c3=O)cc2)CC1 | 49% (active)
86 | COC(=O)c1sc(N)c(C(=O)OC)c1COC(=O)CNS(=O)(=O)c1ccc(C)cc1 | 12.3% (inactive)
87 | CCOC(=O)CNC(=O)CSc1nnnn1-c1cc(C)ccc1C | 4.67% (inactive)
88 | CCc1ccc(NC2Nc3cc(C)nn3S2)cc1 (stereo unspecified) | 40.8% (active)
89 | Cc1ccccc1C1=NC(C(F)(F)F)(C(F)(F)F)c2c(n(-c3ccc(F)cc3)c(=O)[nH]c2=O)N1 | 14.5% (inactive)
90 | CCCc1cc(=O)[nH]c(SCc2ccc(C#N)cc2)n1 | 2.18% (inactive)
91 | CCOC(=O)c1c(NC(=O)c2ccc(Br)o2)sc2c1CCCC2 | 27.8% (active)
92 | COc1ccc(NC(=O)COC(=O)c2ccc(NS(=O)(=O)/C=C/c3ccccc3)cc2)cc1 | 6.22% (inactive)
93 | COc1ccccc1NC(=O)CSc1nnc(Cc2cccn2C)n1-c1ccc(F)cc1 | 15.6% (inactive)
94 | Cc1cccc(NC(=O)/C=C/c2ccc3c(c2)OCO3)n1 | 46.6% (active)
95 | COc1cc(/C=C/C(=O)OCC(=O)Nc2cccc(Oc3ccccc3)c2)ccc1O | 11.5% (inactive)
96 | O=C(Cc1ccc(-n2c(=O)[nH]c3ccccc3c2=O)cc1)N1CCN(c2cccc(Cl)c2)CC1 | 2.23% (inactive)
